# Results filed as inconclusive are left out. Entries that show only a call come without a potency. Activity calls are given as the source filed them. Unless noted, the call rests on the fitted dose curve; in most records, active means well fitted curve in the direction sought with a large enough effect; inconclusive means small, poorly fitted or top-dose-only effect, or another doubt; inactive means no such curve, though single readings can be large; an effect the other way counts as inactive or inconclusive.
# Experiments:
# [1] = AP1 Signaling Pathway (AID 357; active means well fitted curve in either direction with a large enough effect, not every such curve was filed as active;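 further: ME-180 reporter cells stimulated with EGF at its EC50 level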)
# Procedure, shortened: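 Beta-lactamase reporter under AP-1 response element, ME-180 background. Stimulus: EC50 EGF. Compound exposure 5 h, 37 °C. Detection: CCF4, 2.5 h RT, 460/530 nm. Values: AC50 from titration.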
# [2] = target: Cytochrome P450 1A2 (Homo sapiens) (UniProt P05177); assay: p450-cyp1a2 (AID 410; calls by dose curve; further: potency means the concentration at half of the fitted maximal effect)
# Procedure, shortened: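 Luminescent readout of luciferin formed from Luciferin-ME by human CYP1A2; data normalized against complete inhibition by 57 uM furafylline. Enzyme 20nM, substrate 100uM at Km, 100mM KPO4 buffer, 60 min reaction at room temperature.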
# [3] = Stat Signaling Pathway (AID 446; active means well fitted curve in either direction with a large enough effect, not every such curve was filed as active;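 further: ME-180 cervical cancer cells given 40 pM IL-6 alongside compound; SIE-controlled beta-lactamase reporter measured as 460/530 nm FRET emission ratio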)
# Procedure, shortened: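 ME-180 cells carrying a SIE-driven beta-lactamase reporter are stimulated with 40 pM IL-6 for 5 h at 37C in the presence of compound. The 460/530 nm FRET substrate ratio is read after 2.5 h at RT. Data are normalised to 300 pM IL-6 and to 125 nM JAK inhibitor controls.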
# [4] = target: Glucocorticoid receptor (Homo sapiens) (UniProt P04150); assay: GR-GFP Redistribution (AID 450;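 active means compounds whose dose series gives a full or clear partial fitted curve of increased nuclear translocation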; further: potency means the concentration at half of the fitted maximal effect); settings: U2OS GR-GFP nuclear translocation, laser cytometry, 2 h
# [5] = target: Glucocorticoid receptor (Homo sapiens) (UniProt P04150); assay: GR-EFC Redistribution (AID 451; calls by dose curve; further: potency means the concentration at half of the fitted maximal effect); settings: CHO-K1 GR-EFC translocation, beta-gal luminescence, 2 h
# Procedure, shortened: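 CHO-K1 cells stably expressing nuclear-localized β-gal enzyme acceptor and GR fused C-terminally to the enzyme donor fragment; ligand-driven nuclear translocation restores β-gal by complementation. Compounds titrated up to 46 uM final, 2 h at 37 °C; luminescence read.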
# [6] = target: Mitogen-activated protein kinase 10 (Mus musculus) (UniProt Q61831); assay: JNK3 AlphaScreen Assay (AID 530; active means well fitted curve in either direction with a large enough effect, not every such curve was filed as active;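 further: kinase came from lysate of stimulated human HepG2 cells; signal reports phosphorylation of biotinylated GST-cJun 1-79 at Ser73 with 10 µM ATP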)
# Procedure, shortened: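 Inhibitors reduce antibody binding to phosphorylated biotin-cJun, lowering AlphaScreen luminescence. Lysates from HepG2 cells pre-activated by IL-1beta plus TNF-alpha supplied JNK3; compounds were titrated.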
# [7] = target: 3',5'-cyclic-AMP phosphodiesterase 4B (Homo sapiens) (UniProt Q07343); assay: qHTS Assay for Inhibitors of PDE-IV (AID 607; active means well fitted activation curve with a large enough effect in the main read-out, with a control signal flat, not every such curve was filed as active)
# Procedure, shortened: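 HEK293 ACTOne cells with CNG channel (1000/well), endogenous PDE4; membrane potential dye, compounds up to 22.9 uM final. Fluorescence Ex 535/Em 590; RO 20-1724 (100 uM final) as reference.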
# [8] = target: Guanine nucleotide-binding protein G(i) subunit alpha-1 (Homo sapiens) (UniProt P63096); assay: qHTS Assay for Inhibitors of RGS12 GoLoco Motif Activity (Green Fluorophore) (AID 879);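 further: negative values mean loss of peptide binding seen as reduced polarization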
# Procedure, shortened: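 Fluorescence polarization assay: 50 nM Gαi1 with 10 nM FITC-labeled RGS12 GoLoco peptide in 10 mM Tris pH 7.5, 150 mM NaCl, 0.1 mM GDP, 0.05% NP40, 10 min at room temperature with compound.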
# [9] = target: Muscarinic acetylcholine receptor M1 (Rattus norvegicus) (UniProt P08482); assay: qHTS Assay for Antagonists of Acetylcholine Muscarinic M1 Receptor: Measurement of IP-One Response (AID 944); further: nearly all actives have a fitted effect of over 75% in size
# Procedure, shortened: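 M1-CHO (rat), 2000 cells/well, overnight recovery; cpd 10 min; carbachol EC80 (200 nM), 30 min, HEPES buffer + 50 mM LiCl pH 7.4; IP-One HTRF, Ex 337, Em 620/665 nm.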
# [10] = target: Pyruvate kinase (Leishmania mexicana) (UniProt Q27686); assay: qHTS Validation Assay for Inhibitors of Leishmania Mexicana Pyruvate Kinase (AID 945)
# Procedure, shortened: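 Pyruvate kinase activity of E451W LmPYK (0.2 nM) was followed as ATP output after 1 h at room temperature with 0.5 mM PEP and 0.1 mM ADP, detected by PKLight luminescence.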
# [11] = target: Pyruvate kinase PKM (Homo sapiens) (UniProt P14618); assay: qHTS Assay for Activators of Human Muscle Pyruvate Kinase (AID 954; active means well fitted curve in the direction sought with a large enough effect, not every such curve was filed as active)
# Procedure, shortened: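 Purified human PKM2 (0.1 nM) with 0.5 mM PEP (Km) and 0.1 mM ADP in 50 mM imidazole pH 7.2, KCl, MgCl2, 1 h at room temperature; ATP formed read by coupled luciferase luminescence. Normalized to no-enzyme/110 uM thiadiazolimine inhibition; 0.3 nM enzyme column for activation.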
# [12] = target: Alpha-galactosidase (Coffea arabica) (UniProt Q42656); assay: Counterscreen for Glucocerebrosidase Inhibitors: qHTS Assay for Coffee Bean alpha-Galactosidase at pH 4.5 (AID 957)
# Procedure, shortened: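 Coffee bean alpha-galactosidase 2 nM, substrate 4-MU-alpha-Gal 80 uM, pH 4.5 citrate/Tween-20, 20 min RT. Cpd titration 0.7 nM–77 uM. Stop pH 10, fluorescence 365/440 nm; Hill-equation AC50.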
# [13] = target: alpha-glucosidase (Oryza sativa, rice) (UniProt Q653V4); assay: Counterscreen for Glucocerebrosidase Inhibitors: qHTS Assay for Rice alpha-Glucosidase at pH 5.0 (AID 997)
# Procedure, shortened: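 Rice alpha-glucosidase (4 nM final) with 400 uM 4-methylumbelliferyl-alpha-D-glucopyranoside in citrate buffer pH 5.0, 20 min at room temperature, stopped at pH 10; fluorescence 365/440 nm, compounds 0.7 nM–77 uM, AC50 from Hill fits.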
# [14] = target: Alpha-galactosidase (Coffea arabica) (UniProt Q42656); assay: Counterscreen for Glucocerebrosidase Inhibitors: qHTS Assay for Coffee Bean alpha-Galactosidase at pH 5.9 (AID 998)
# Procedure, shortened: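 Green coffee bean enzyme (2 nM final) was incubated with compounds (0.7 nM–77 uM) and 4-methylumbelliferyl alpha-D-galactopyranoside (80 uM) in citrate buffer pH 5.9, 20 min at room temperature. High-pH stop; fluorescence 365/440 nm; AC50 from Hill fits.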
# [15] = target: Ubiquitin carboxyl-terminal hydrolase 1 (Homo sapiens) (UniProt O94782); assay: Inhibitors of USP1/UAF1: Pilot qHTS (AID 504865);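 further: rhodamine fluorescence freed from ubiquitin-rhodamine substrate followed over time; top concentration of the series differs between compounds; nearly all actives have a fitted effect of over 35% in size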
# Procedure, shortened: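 Kinetic fluorescence assay: 1nM USP1/UAF1, 15 min compound preincubation, then 150nM Ub-Rho; 480/540 nm.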
# [16] = target: DNA dC->dU-editing enzyme APOBEC-3G (Homo sapiens) (UniProt Q9HC16); assay: qHTS for inhibitors of Vif-A3G interactions: Validation (AID 588379); further: potency means the concentration at half of the fitted maximal effect
# Procedure, shortened: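 HeLa cells stably expressing Vif and A3G-eYFP, 700 cells/well, incubated overnight at 37 deg C, then exposed to compound overnight at 37 deg C. Inhibition of Vif-mediated degradation read as increased yellow fluorescence (Ex 488/Em 500-530) by laser-scanning cytometry.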
# [17] = tested on: Zika virus NS2B-NS3 protease; assay: Primary screen GU AMC qHTS for Zika virus inhibitors (AID 1347154); further: nearly all actives have a fitted effect of over 70% in size
# Procedure, shortened: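 Unlinked Zika NS2B hydrophilic domain/NS3 protease domain noncovalent complex (25 nM final) in 10 mM Tris-HCl pH 8.0, 0.01% Tween 20, with AMC peptide substrate. Fluorescence (ex 340, em 450 nm) change over 15 min, room temperature; percent inhibition fitted to 4-parameter Hill equation.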
# [18] = Primary qHTS for small molecule stabilizers of the endoplasmic reticulum resident proteome: Secreted ER Calcium Modulated Protein (SERCaMP) assay (AID 1508630)
# Procedure, shortened: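 GLuc-SERCaMP-expressing SH-SY5Y cells, pretreated 16 h with compound, are challenged with thapsigargin to empty ER calcium stores; after 4 h, coelenterazine is added directly to the medium and luminescence is imaged.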
# [19] = qHTS Assay for Lipid Storage Modulators (AID 1519; calls by dose curve; further: potency means the concentration at half of the fitted maximal effect); settings: Drosophila S3 cells, BODIPY lipid droplet/cell ratio, laser cytometry, cells loaded with oleic acid; for activity change, negative = inhibition: at 57.5 µM (top of the series)
# Procedure, shortened: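 Cells seeded at 5,000 per well were treated with compounds over a concentration series and loaded with oleic acid (400 uM, as added). Lipid droplet fluorescence (488 nm excitation, 500-530 nm channel) was read by laser-scanning cytometry and normalized to 20 uM Triacsin C.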
# [20] = measured here: cell count channel max response
# [21] = measured here: lipid channel max response
# Chain of Glucocorticoid receptor (Homo sapiens) (P04150 whole entry, looked up, the tested form may be a part): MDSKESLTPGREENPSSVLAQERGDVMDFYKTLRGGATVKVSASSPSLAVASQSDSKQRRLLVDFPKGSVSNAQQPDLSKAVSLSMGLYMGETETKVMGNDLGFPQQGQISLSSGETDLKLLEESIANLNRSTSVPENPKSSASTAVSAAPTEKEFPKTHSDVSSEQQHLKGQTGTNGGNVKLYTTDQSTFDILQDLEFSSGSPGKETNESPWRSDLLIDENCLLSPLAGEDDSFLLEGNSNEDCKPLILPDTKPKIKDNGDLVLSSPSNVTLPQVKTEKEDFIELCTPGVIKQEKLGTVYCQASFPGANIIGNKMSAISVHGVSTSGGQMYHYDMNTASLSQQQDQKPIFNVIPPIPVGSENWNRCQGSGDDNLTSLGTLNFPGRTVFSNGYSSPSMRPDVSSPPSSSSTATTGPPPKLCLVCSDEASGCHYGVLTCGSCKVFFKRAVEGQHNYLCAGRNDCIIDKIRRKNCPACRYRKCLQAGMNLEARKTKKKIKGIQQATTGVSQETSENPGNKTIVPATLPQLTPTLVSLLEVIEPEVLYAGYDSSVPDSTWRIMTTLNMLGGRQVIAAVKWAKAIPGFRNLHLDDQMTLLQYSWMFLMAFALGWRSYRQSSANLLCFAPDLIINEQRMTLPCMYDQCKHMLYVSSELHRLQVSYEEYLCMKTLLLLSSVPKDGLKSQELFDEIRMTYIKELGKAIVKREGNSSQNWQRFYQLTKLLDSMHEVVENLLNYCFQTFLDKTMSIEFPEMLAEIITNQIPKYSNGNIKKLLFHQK
# Chain of Pyruvate kinase PKM (Homo sapiens) (P14618 whole entry, looked up): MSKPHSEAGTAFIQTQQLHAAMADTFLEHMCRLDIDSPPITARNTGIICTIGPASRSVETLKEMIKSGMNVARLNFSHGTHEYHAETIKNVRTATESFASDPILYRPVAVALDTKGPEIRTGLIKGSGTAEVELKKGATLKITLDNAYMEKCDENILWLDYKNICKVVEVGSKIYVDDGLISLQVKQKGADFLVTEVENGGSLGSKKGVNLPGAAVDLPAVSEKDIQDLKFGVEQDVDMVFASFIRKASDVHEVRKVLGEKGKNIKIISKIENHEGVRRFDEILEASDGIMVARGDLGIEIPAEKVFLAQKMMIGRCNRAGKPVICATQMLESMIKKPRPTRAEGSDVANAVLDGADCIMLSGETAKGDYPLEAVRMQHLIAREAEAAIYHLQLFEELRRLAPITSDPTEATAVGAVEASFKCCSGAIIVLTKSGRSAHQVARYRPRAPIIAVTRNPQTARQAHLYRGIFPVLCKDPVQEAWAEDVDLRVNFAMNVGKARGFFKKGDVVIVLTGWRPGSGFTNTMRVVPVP
# Chain of Cytochrome P450 1A2 (Homo sapiens) (P05177 whole entry, looked up): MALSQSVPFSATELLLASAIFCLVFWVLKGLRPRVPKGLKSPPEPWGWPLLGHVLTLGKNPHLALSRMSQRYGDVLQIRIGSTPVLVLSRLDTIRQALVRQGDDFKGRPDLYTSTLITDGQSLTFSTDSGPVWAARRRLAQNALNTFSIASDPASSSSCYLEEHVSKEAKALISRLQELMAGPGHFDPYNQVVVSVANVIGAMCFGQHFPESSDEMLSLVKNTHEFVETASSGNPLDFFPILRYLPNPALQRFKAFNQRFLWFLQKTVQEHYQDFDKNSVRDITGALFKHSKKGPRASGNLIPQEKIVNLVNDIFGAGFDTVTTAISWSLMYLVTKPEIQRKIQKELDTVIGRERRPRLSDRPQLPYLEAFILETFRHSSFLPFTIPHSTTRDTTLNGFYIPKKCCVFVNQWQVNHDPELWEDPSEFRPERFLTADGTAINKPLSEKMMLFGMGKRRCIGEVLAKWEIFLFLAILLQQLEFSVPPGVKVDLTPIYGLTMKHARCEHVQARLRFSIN
# Chain of Guanine nucleotide-binding protein G(i) subunit alpha-1 (Homo sapiens) (P63096 whole entry, looked up): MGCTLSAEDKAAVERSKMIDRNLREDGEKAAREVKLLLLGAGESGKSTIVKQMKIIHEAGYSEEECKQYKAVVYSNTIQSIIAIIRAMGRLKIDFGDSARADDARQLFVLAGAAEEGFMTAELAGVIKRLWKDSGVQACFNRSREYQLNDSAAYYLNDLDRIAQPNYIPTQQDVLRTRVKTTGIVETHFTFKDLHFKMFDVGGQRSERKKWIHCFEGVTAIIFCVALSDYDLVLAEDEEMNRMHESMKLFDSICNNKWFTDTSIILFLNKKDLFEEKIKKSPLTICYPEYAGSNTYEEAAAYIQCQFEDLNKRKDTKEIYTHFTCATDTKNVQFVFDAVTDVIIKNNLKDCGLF
# Chain of Muscarinic acetylcholine receptor M1 (Rattus norvegicus) (P08482 whole entry, looked up): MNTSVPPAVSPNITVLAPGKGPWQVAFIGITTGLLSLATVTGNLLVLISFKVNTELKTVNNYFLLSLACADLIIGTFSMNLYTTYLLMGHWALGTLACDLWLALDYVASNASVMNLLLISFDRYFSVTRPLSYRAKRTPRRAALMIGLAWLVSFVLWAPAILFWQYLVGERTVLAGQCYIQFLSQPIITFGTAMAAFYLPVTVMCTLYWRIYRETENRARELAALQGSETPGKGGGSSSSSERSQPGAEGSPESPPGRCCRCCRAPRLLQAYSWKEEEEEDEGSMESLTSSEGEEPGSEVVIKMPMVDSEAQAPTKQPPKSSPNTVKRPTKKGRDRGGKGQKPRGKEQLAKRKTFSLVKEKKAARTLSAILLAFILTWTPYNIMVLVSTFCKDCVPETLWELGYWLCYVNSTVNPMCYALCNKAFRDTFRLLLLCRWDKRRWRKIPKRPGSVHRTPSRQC
# Chain of Ubiquitin carboxyl-terminal hydrolase 1 (Homo sapiens) (O94782 whole entry, looked up): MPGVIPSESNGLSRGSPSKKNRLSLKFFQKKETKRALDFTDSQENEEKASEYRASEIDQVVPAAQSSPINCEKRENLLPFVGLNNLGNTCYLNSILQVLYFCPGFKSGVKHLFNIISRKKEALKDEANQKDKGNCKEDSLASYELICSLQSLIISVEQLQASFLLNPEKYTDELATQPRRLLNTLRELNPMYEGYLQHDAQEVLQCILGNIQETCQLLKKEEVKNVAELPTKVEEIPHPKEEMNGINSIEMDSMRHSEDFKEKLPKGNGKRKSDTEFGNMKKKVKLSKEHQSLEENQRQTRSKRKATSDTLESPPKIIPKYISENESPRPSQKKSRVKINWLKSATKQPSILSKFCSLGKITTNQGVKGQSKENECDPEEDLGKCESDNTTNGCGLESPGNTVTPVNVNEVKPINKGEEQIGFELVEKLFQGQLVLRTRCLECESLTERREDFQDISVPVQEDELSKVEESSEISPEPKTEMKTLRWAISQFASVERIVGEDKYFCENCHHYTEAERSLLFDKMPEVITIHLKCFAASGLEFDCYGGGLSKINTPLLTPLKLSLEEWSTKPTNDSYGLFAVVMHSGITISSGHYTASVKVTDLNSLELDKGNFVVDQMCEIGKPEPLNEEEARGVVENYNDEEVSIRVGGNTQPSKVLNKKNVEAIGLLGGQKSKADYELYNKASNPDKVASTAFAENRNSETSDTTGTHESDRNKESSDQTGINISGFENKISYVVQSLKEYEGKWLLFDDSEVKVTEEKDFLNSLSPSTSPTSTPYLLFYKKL
# Chain of Pyruvate kinase (Leishmania mexicana) (Q27686 2-499 E452W): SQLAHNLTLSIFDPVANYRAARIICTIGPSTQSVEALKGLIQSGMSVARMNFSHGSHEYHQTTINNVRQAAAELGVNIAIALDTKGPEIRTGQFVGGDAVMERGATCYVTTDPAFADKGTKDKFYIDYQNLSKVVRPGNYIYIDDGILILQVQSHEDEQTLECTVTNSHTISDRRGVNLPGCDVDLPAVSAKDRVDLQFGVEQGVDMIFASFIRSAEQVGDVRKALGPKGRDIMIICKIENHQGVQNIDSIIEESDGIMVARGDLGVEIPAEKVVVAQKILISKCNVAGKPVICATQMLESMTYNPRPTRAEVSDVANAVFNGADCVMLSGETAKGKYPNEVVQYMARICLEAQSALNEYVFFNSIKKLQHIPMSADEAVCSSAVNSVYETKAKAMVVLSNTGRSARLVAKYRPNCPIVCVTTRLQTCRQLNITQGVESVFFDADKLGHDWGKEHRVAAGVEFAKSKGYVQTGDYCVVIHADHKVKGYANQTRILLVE
# Chain of DNA dC->dU-editing enzyme APOBEC-3G (Homo sapiens) (Q9HC16 whole entry, looked up): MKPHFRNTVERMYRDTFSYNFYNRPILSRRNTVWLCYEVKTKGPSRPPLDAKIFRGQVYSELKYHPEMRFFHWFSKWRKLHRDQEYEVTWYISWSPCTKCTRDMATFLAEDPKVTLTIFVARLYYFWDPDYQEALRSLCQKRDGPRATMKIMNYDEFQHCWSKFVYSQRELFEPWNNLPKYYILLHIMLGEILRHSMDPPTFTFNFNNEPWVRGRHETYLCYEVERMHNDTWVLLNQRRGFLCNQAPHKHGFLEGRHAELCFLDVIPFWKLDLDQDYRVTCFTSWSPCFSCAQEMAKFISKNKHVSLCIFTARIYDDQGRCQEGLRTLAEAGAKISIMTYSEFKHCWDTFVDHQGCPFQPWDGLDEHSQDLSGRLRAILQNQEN
# Chain of Alpha-galactosidase (Coffea arabica) (Q42656 whole entry, looked up): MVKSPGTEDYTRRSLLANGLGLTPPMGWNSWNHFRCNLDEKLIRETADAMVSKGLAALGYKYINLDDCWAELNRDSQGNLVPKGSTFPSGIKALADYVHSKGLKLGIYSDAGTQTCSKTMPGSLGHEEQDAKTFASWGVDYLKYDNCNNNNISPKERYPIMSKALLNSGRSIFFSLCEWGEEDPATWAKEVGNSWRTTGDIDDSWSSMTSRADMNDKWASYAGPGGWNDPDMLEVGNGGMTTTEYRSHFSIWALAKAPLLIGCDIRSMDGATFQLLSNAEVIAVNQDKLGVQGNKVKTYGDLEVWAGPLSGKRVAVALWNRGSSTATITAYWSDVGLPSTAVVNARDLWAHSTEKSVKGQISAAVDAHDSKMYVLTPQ
structure (smiles),measurement,setting,value
COc1ccc(CNC(=O)/C=C\c2ccc3[nH]cc(CCN(C)C)c3c2)cc1,outcome,[1],inactive
same,Potency,[2],inactive
same,outcome,[3],inactive
same,Potency,[4],> 46 µM (inactive)
same,Potency,[5],> 46 µM (inactive)
same,outcome,[6],inactive
same,Potency,[7],inactive
same,outcome,[8],inactive
same,Potency,[9],inactive
same,outcome,[10],inactive
same,outcome,[11],inactive
same,outcome,[12],inactive
same,outcome,[13],inactive
same,outcome,[14],inactive
same,Potency,[15],inactive
same,Potency,[16],inactive
same,Potency,[17],inactive
same,Potency,[18],inactive
O=C(O)/C=C\CO,Potency,[5],> 46 µM (inactive)
same,outcome,[6],inactive
same,Potency,[7],inactive
same,"activity change, negative = inhibition",[19],3.52% (inactive)
same,max response,[19]; [20],-10.2%
same,max response,[19]; [21],-9.77%
same,Potency,[15],inactive
same,Potency,[16],inactive
same,Potency,[17],inactive
same,Potency,[18],inactive
CN1Cc2ccccc2[C@@H]2c3cccc4[nH]cc(c34)C[C@H]21,Potency,[4],> 46 µM (inactive)
same,Potency,[5],> 46 µM (inactive)
same,Potency,[16],26.6 µM (active)
same,Potency,[17],inactive
same,Potency,[18],inactive
CC(C)NC[C@H](O)c1ccc(N)c(C#N)c1,Potency,[4],> 46 µM (inactive)
same,Potency,[5],> 46 µM (inactive)
same,outcome,[6],inactive
same,"activity change, negative = inhibition",[19],11.2% (inactive)
same,max response,[19]; [20],17.3%
same,max response,[19]; [21],26.1%
same,Potency,[15],inactive
same,Potency,[16],inactive
same,Potency,[17],inactive
same,Potency,[18],inactive
O=C(O)[C@H]1[C@H]2CN[C@H](C(=O)O)[C@H]21,Potency,[2],31.6 µM (active)
same,Potency,[5],> 46 µM (inactive)
same,outcome,[6],inactive
same,Potency,[7],inactive
same,"activity change, negative = inhibition",[19],-5.1% (inactive)
same,max response,[19]; [20],-11.8%
same,max response,[19]; [21],-16.1%
same,Potency,[16],inactive
same,Potency,[17],inactive
same,Potency,[18],inactive
C[C@](N)(CCP(=O)(O)O)C(=O)O,Potency,[4],> 46 µM (inactive)
same,Potency,[5],> 46 µM (inactive)
same,outcome,[6],inactive
same,"activity change, negative = inhibition",[19],6.09% (inactive)
same,max response,[19]; [20],-23.4%
same,max response,[19]; [21],-20.7%
same,Potency,[15],inactive
same,Potency,[16],inactive
same,Potency,[17],inactive
same,Potency,[18],inactive
C[C@@H]1O[C@@H](O[C@H]2C[C@@H](O)[C@]3(CO)[C@@H]4C(CC[C@]3(O)C2)[C@@]2(O)CC[C@H](C3=CC(=O)OC3)[C@@]2(C)C[C@H]4O)[C@H](O)[C@H](O)[C@H]1O (stereo partly specified),Potency,[16],inactive
same,Potency,[17],inactive
same,Potency,[18],inactive
NC[C@H](CS(=O)(=O)O)c1ccc(Cl)cc1,Potency,[2],inactive
same,Potency,[4],> 46 µM (inactive)
same,Potency,[5],> 46 µM (inactive)
same,"activity change, negative = inhibition",[19],3.36% (inactive)
same,max response,[19]; [20],7.7%
same,max response,[19]; [21],12%
same,Potency,[16],inactive
same,Potency,[17],inactive
same,Potency,[18],inactive
O=C1CS[C@@H](c2ccccc2Cl)c2cc(Cl)ccc2N1,Potency,[4],> 46 µM (inactive)
same,Potency,[5],> 46 µM (inactive)
same,Potency,[16],inactive
same,Potency,[17],inactive
same,Potency,[18],inactive
NC[C@H](CP(=O)(O)O)c1ccc(Cl)cc1,outcome,[1],inactive
same,Potency,[2],inactive
same,outcome,[3],inactive
same,Potency,[4],> 46 µM (inactive)
same,Potency,[5],> 46 µM (inactive)
same,outcome,[6],inactive
same,outcome,[8],inactive
same,Potency,[9],inactive
same,outcome,[10],inactive
same,outcome,[11],inactive
same,outcome,[12],inactive
same,outcome,[13],inactive
same,outcome,[14],inactive
same,Potency,[16],inactive
same,Potency,[17],inactive
same,Potency,[18],inactive
CC1OC(=O)C(C(C)C)NC(=O)C(C(C)C)OC(=O)C(C(C)C)NC(=O)C(C)OC(=O)C(C(C)C)NC(=O)C(C(C)C)OC(=O)C(C(C)C)NC(=O)C(C)OC(=O)C(C(C)C)NC(=O)C(C(C)C)OC(=O)C(C(C)C)NC1=O (stereo unspecified),Potency,[19],0.316 µM (active)
same,max response,[19]; [20],0.207%
same,max response,[19]; [21],-94.2%
same,Potency,[17],inactive
same,Potency,[18],inactive
CC(=O)O[C@@H]1CN2CCC1CC2,Potency,[2],inactive
same,Potency,[5],> 46 µM (inactive)
same,outcome,[6],inactive
same,Potency,[7],inactive
same,"activity change, negative = inhibition",[19],2.83% (inactive)
same,max response,[19]; [20],-10.5%
same,max response,[19]; [21],-8.98%
same,Potency,[15],inactive
same,Potency,[16],inactive
same,Potency,[17],inactive
same,Potency,[18],inactive
N#CC(C#N)=Cc1ccc([N+](=O)[O-])c(O)c1,Potency,[2],31.6 µM (active)
same,outcome,[3],inactive
same,Potency,[4],> 46 µM (inactive)
same,Potency,[5],> 46 µM (inactive)
same,outcome,[6],inactive
same,outcome,[8],inactive
same,Potency,[9],inactive
same,outcome,[10],inactive
same,outcome,[11],inactive
same,outcome,[12],inactive
same,outcome,[13],inactive
same,outcome,[14],inactive
same,Potency,[17],inactive
same,Potency,[18],inactive

# Reference: PubChem BioAssay (NCATS)
